Measurements published in PubChem BioAssay (NCATS).
Records with an inconclusive call do not appear. Where a call stands in place of a potency, no number is given. Calls of active or inactive are those of the source. Calls follow the shape of the dose curve; as a rule, active = well fitted inhibition curve with a large enough effect; inconclusive = small, poorly fitted or top-dose-only effect; inactive = flat fitted curve, though single readings scatter.

What was measured:
Experiment in all cases: qHTS profiling for inhibitors of Plasmodium falciparum proliferation (AID 504749); also: nearly all actives have a fitted effect of over 60% in size
Conditions in all cases: P. falciparum in erythrocytes, SYBR Green DNA, 72 h; series mostly up to 28.7 µM
CP297 = system: CP297
Method in brief: (§1)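 Each compound contacts P. falciparum-infected red blood cells for 72 h at 37 C; lysis buffer (Tris, EDTA, saponin, Triton X, SYBR Green I) is added and fluorescence measured next morning; values normalized to controls.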

CP305 = system: CP305
Method in brief: as §1

CP315 = system: CP315
Method in brief: as §1

CP325 = system: CP325
Method in brief: as §1

CP329 = system: CP329
Method in brief: as §1

CP335 = system: CP335
Method in brief: as §1

DFO2036 = system: DFO2036
Method in brief: as §1

DIV14 = system: DIV14
Method in brief: as §1

DIV17 = system: DIV17
Method in brief: as §1

DIV30 = system: DIV30
Method in brief: as §1

Dd2 = system: Dd2
Method in brief: as §1

ECU = system: ECU
Method in brief: as §1

FAB9 = system: FAB9
Method in brief: as §1

GB4 = system: GB4
Method in brief: as §1

HB3 = system: HB3
Method in brief: as §1

ICS = system: ICS
Method in brief: as §1

JCK = system: JCK
Method in brief: as §1

N140 = system: N140
Method in brief: as §1

P93_24 = system: P93_24
Method in brief: as §1

P94_40 = system: P94_40
Method in brief: as §1
Potency is read from the fitted curve at half-maximal effect.

| SMILES | Potency (CP297) | Potency (CP305) | Potency (CP315) | Potency (CP325) | Potency (CP329) | Potency (CP335) | Potency (DFO2036) | Potency (DIV14) | Potency (DIV17) | Potency (DIV30) | Potency (Dd2) | Potency (ECU) | Potency (FAB9) | Potency (GB4) | Potency (HB3) | Potency (ICS) | Potency (JCK) | Potency (N140) | Potency (P93_24) | Potency (P94_40) |
| --- | --- | --- | --- | --- | --- | --- | --- | --- | --- | --- | --- | --- | --- | --- | --- | --- | --- | --- | --- | --- |
| CC(C)[N+](C)(CCC(C(N)=O)(c1ccccc1)c1ccccc1)C(C)C | inactive | inactive | inactive | inactive | inactive | inactive | inactive | inactive | inactive | inactive | inactive | inactive | inactive | inactive | inactive | inactive | inactive | inactive | inactive | inactive |
| CCC(=O)O[C@H]1CC[C@H]2[C@@H]3CCC4=CC(=O)CC[C@]4(C)[C@H]3CC[C@]12C | inactive | inactive | inactive | inactive | inactive | inactive | inactive | inactive | inactive | inactive | inactive | inactive | inactive | inactive | inactive | inactive | inactive | inactive | inactive | inactive |
| c1ccc2nc(N3CCNCC3)ccc2c1 | inactive | inactive | inactive | inactive | inactive | inactive | inactive | inactive | inactive | inactive | inactive | inactive | inactive | inactive | inactive | inactive | inactive | inactive | inactive | inactive |
| NCc1cccnc1 | inactive | inactive | inactive | inactive | inactive | inactive | inactive | inactive | inactive | inactive | inactive | inactive | inactive | inactive | inactive | inactive | inactive | inactive | inactive | inactive |
| CCN(CC)C(C)C(=O)c1ccccc1 (centres undefined) | inactive | inactive | inactive | inactive | inactive | inactive | inactive | inactive | inactive | inactive | inactive | inactive | inactive | inactive | inactive | inactive | inactive | inactive | inactive | inactive |
| NC(=O)CN1CCCC1=O | inactive | inactive | inactive | inactive | inactive | inactive | inactive | inactive | inactive | inactive | inactive | inactive | inactive | inactive | inactive | inactive | inactive | inactive | inactive | inactive |
| CCCCCCCCC(=O)NCc1ccc(O)c(OC)c1 | inactive | inactive | inactive | inactive | inactive | inactive | inactive | inactive | inactive | inactive | inactive | inactive | inactive | inactive | inactive | inactive | inactive | inactive | inactive | inactive |
| C#C[C@]1(O)CC[C@H]2[C@@H]3CCC4=CC(=O)CCC4=C3C=C[C@@]21CC |  |  | inactive |  |  |  |  | 4.26 µM (active) | 5.36 µM (active) |  |  | 11.2 µM (active) |  |  | 10 µM (active) | 8.91 µM (active) | inactive |  |  |  |
| OC(O)C(Cl)(Cl)Cl |  | inactive | inactive | inactive | inactive | inactive | inactive | inactive | inactive | inactive | inactive | inactive | inactive | inactive | inactive | inactive | inactive | inactive | inactive | inactive |
| CC(Cc1ccccc1)NCc1ccccc1Cl (centres undefined) | inactive | inactive | inactive |  | inactive |  | inactive |  |  |  | 12.6 µM (active) | inactive | inactive |  | inactive |  | inactive |  |  |  |
| O=C1NCN(c2ccccc2)C12CCN(CCCOc1ccc(F)cc1)CC2 | 12 µM (active) |  | inactive |  | inactive |  |  | 8.49 µM (active) |  |  | 8.91 µM (active) | inactive | inactive | 6.75 µM (active) | inactive |  | inactive |  | 8.91 µM (active) |  |
| COc1ccc(CN2CCNCC2)c(OC)c1OC |  |  |  |  |  | inactive | inactive |  |  |  | inactive | inactive | inactive |  | inactive | inactive | inactive | inactive | inactive | inactive |
| COc1ccc(C(=O)N2CCCC2=O)cc1 |  | inactive | inactive | inactive | inactive | inactive | inactive | inactive |  | inactive | inactive | inactive | inactive | inactive | inactive | inactive | inactive | inactive | inactive | inactive |
| C[C@]12Cc3nonc3C[C@@H]1CC[C@@H]1[C@@H]2CC[C@@]2(C)[C@H]1CC[C@]2(C)O | inactive | inactive | inactive | inactive | inactive |  | inactive | inactive | inactive | inactive | inactive | inactive | inactive | inactive | inactive |  | inactive | inactive | inactive | inactive |
| Clc1ccc(CO/N=C(\Cn2ccnc2)c2ccc(Cl)cc2Cl)c(Cl)c1 | 4.78 µM (active) | 13.5 µM (active) |  | 13.5 µM (active) |  | 6.01 µM (active) | 3.98 µM (active) | 1.51 µM (active) | 1.9 µM (active) | 3.38 µM (active) | 4.47 µM (active) | 2.24 µM (active) |  | 1.69 µM (active) | 7.94 µM (active) | 1.12 µM (active) |  | 2.24 µM (active) | 2.24 µM (active) | 2.82 µM (active) |
| CNC(=O)NC(O)C(Cl)(Cl)Cl (centres undefined) | inactive | inactive | inactive | inactive | inactive | inactive | inactive |  | inactive | inactive | inactive | inactive | inactive | inactive | inactive | inactive | inactive | inactive | inactive | inactive |

| SMILES | Potency (CP297) | Potency (CP305) | Potency (CP315) | Potency (CP325) | Potency (CP329) | Potency (CP335) | Potency (DFO2036) | Potency (DIV14) | Potency (DIV17) | Potency (DIV30) | Potency (Dd2) | Potency (ECU) | Potency (FAB9) | Potency (GB4) | Potency (HB3) | Potency (ICS) | Potency (JCK) | Potency (N140) | Potency (P93_24) | Potency (P94_40) |
| --- | --- | --- | --- | --- | --- | --- | --- | --- | --- | --- | --- | --- | --- | --- | --- | --- | --- | --- | --- | --- |
| Cc1c(Cl)c(=O)oc2cc(OP(=O)(OCCCl)OCCCl)ccc12 | 12 µM (active) | 6.75 µM (active) |  | 13.5 µM (active) | 12 µM (active) |  | 10 µM (active) | 8.49 µM (active) |  |  |  | 10 µM (active) | inactive | 12 µM (active) | 11.2 µM (active) | 11.2 µM (active) |  | 8.91 µM (active) | 11.2 µM (active) | 6.31 µM (active) |
| CCN(CC)CCOC(=O)C(C)(c1ccccc1)c1ccccc1 |  |  | inactive |  |  | 4.78 µM (active) |  |  | 6.01 µM (active) |  | 0.0891 µM (active) |  | inactive |  | inactive |  | inactive |  |  |  |
| CN1C(=O)[C@@H](NC(=O)c2cc3ccccc3[nH]2)N=C(c2ccccc2)c2ccccc21 |  |  |  |  |  |  |  | 12 µM (active) | 10.7 µM (active) |  | 11.2 µM (active) | 10 µM (active) | inactive | 15.1 µM (active) |  | 8.91 µM (active) | inactive |  |  | 11.2 µM (active) |
| CC(C)(O)C(Cl)(Cl)Cl |  | 6.01 µM (active) |  | 12 µM (active) |  | 2.39 µM (active) | 3.55 µM (active) | 1.51 µM (active) | 1.51 µM (active) | 5.36 µM (active) | 2.51 µM (active) | 3.98 µM (active) | 7.94 µM (active) | 2.69 µM (active) | 2 µM (active) | 0.891 µM (active) | 11.2 µM (active) | 2.51 µM (active) | 2.24 µM (active) | 2.51 µM (active) |
| CNC(=O)Oc1cccc2ccccc12 |  | inactive |  | inactive | inactive | inactive | inactive |  | inactive | inactive | inactive | inactive | inactive |  | inactive |  | inactive | inactive |  | 12.6 µM (active) |
| CN1C[C@@H](NS(=O)(=O)N(C)C)C[C@@H]2c3cccc4c3c(cn4C)C[C@H]21 |  | inactive | inactive | inactive |  |  | inactive | inactive | inactive |  |  | inactive | inactive | inactive | inactive |  | inactive | inactive |  |  |
| C[C@]12C=CC(=O)C=C1CC[C@@H]1[C@@H]2CC[C@@]2(C)[C@H]1CC[C@]2(C)O | 19 µM (active) |  |  |  |  | inactive | inactive |  |  | 16.9 µM (active) | inactive | inactive | inactive |  | inactive | inactive | inactive | inactive | inactive | inactive |
| OC(c1ccccc1)(c1ccccc1)C1CCNCC1 | inactive | inactive | inactive | inactive | inactive | inactive | inactive |  |  |  | inactive | inactive | inactive | inactive | inactive |  | inactive | inactive | inactive | inactive |
| ClC1=C(Cl)C2(Cl)C(CBr)CC1(Cl)C2(Cl)Cl (centres undefined) | inactive | inactive | inactive | inactive | inactive |  | inactive | inactive | inactive | inactive | inactive | inactive | inactive | inactive | inactive |  | inactive | inactive | inactive | inactive |
| Oc1ccc2[nH]cc(CCCCN3CC=C(c4ccccc4)CC3)c2c1 | 15.1 µM (active) |  | 16.9 µM (active) |  |  |  | 10 µM (active) | 13.5 µM (active) | 13.5 µM (active) |  | 11.2 µM (active) |  | inactive | 9.53 µM (active) |  | 8.91 µM (active) | inactive |  | 11.2 µM (active) |  |
| Nc1ccc(N)cc1 |  |  | inactive |  | inactive |  |  | 15.1 µM (active) | 15.1 µM (active) |  | inactive |  |  | 15.1 µM (active) | inactive |  | inactive |  |  |  |
| CN1C(=O)CN=C(c2ccccc2)c2cc([N+](=O)[O-])ccc21 | inactive | inactive | inactive |  | inactive |  | inactive | inactive | inactive | inactive | inactive | inactive | inactive | inactive |  | inactive | inactive | inactive | inactive | inactive |
| N#Cc1nn(-c2c(Cl)cc(C(F)(F)F)cc2Cl)c(N)c1S(=O)C(F)(F)F (centres undefined) | 10.7 µM (active) | 7.57 µM (active) |  |  | 7.57 µM (active) | 13.5 µM (active) |  | 4.78 µM (active) | 7.57 µM (active) | 9.53 µM (active) |  |  |  | 7.57 µM (active) |  | 5.62 µM (active) |  | 7.94 µM (active) |  |  |
| Oc1c(Br)cc(Br)cc1Br |  | inactive | inactive | inactive | inactive | inactive | inactive | inactive | inactive | inactive | inactive | inactive | inactive | inactive | inactive | inactive | inactive | inactive | inactive | inactive |
| COCC(=O)N(c1c(C)cccc1C)C(C)C(=O)OC (centres undefined) | inactive | inactive | inactive | inactive | inactive | inactive |  | inactive | inactive | inactive | inactive |  | inactive | inactive | inactive | inactive | inactive |  |  |  |
